PG9 binder – small molecules binding HIV-1 gp120 antibody PG9 | TR-FRET gp120-PG9 antibody binding | inhibition, % at 6.7 µM | hit rate 0.43% among 360,000 | AID 624416; in the data active = inhibition above about 8.5%
aDG glyco up – alpha-DG glycosylation activation; Pro5-aDG cells, alpha-DG glycosylation AlphaScreen (IIH6); 0% Pro5, 100% B10-LARGE cell signal; activation, % at 10 µM; hit rate 0.22% among 360,000; AID 624168;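 active = activation of at least 8% versus controls, or a plate z-score of at least 8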;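 note: Pro5 are CHO cells carrying HIG-tagged alpha-DG that lacks glycosylation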
Rev-erbA mod – modulators of human Rev-erb alpha DNA binding | activity, % at 10 µM | Rev-erbα–FITC-DNA binding, fluorescence polarization, 90 min | P20393 | hit rate 0.79% among 370,000;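 active = activity above about 14%, limit read from the data; passing the limit was not always enough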
ZTA DNA inh – counter-screen for EBNA-1 inhibitors: inhibitors of Epstein-Barr virus ZTA; P03206; ZTA-DNA binding, fluorescence polarization; inhibition, % at 11 µM; hit rate 0.15% among 320,000; in the data active = inhibition above about 33%
Target sequence (P03206 whole entry, looked up): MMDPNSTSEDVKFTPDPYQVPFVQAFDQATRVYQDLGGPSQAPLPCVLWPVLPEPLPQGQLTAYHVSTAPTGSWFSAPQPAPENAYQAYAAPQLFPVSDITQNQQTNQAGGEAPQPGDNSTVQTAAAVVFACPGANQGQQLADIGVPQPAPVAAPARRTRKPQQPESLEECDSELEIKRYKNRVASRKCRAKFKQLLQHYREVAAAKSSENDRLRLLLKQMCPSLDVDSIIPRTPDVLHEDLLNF
EBNA-1 inhibitor – blocks EBNA-1 binding to DNA | EBNA-1 DNA binding, fluorescence polarization | inhibition, % at 14.8 µM | hit rate 0.34% among 300,000 | AID 1950; in the data active = inhibition above about 28%
NCF1 inh – blocks human p47phox regulatory protein of NADPH oxidases; p47phox/p22phox peptide binding, fluorescence polarization, 2 h; hit rate 0.53% among 220,000; P14598; inhibition, % at 24.7 µM;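 active = inhibition above about 30%, limit read from the data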
Target sequence (P14598 whole entry, looked up): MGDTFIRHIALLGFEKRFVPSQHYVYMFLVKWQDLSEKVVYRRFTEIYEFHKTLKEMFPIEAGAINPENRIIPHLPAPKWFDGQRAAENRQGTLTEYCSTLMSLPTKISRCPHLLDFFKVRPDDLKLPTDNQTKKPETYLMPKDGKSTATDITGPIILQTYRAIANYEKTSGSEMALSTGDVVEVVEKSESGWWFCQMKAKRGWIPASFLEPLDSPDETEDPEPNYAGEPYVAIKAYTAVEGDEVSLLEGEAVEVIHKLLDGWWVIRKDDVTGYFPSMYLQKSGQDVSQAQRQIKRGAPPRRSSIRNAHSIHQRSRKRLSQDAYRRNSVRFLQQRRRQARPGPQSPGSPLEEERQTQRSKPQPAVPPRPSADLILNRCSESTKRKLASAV
NR1D1 mod conf – Rev-erb alpha (human) modulation, hit confirmation | hit rate 61% among 3,000 | Rev-erb alpha FITC-DNA binding, fluorescence polarization, 90 min | shares compounds with Rev-erbA mod | activation, % at 25 µM;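 active = activation at or above a set limit, or at least 3 SD above the negative control mean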
RORg DNA counter – affects RORgamma DNA binding in a Rev-erb alpha counter-screen; shares compounds with Rev-erbA mod; purified RORgamma protein-FITC-DNA binding, fluorescence polarization; IC50, µM; hit rate 8% among 910; AID 1259320;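 active = Compounds whose fitted half-maximal concentration for disrupting protein-DNA binding is below 10 micromolar; the record names Rev-erb in its text, so the target is in doubt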
Hits are given with their value; n = inactive; x = no result given. The list is not random: actives were taken first. Their share in the collection is about 1.9%.

SMILES	PG9 binder	aDG glyco up	Rev-erbA mod	ZTA DNA inh	EBNA-1 inhibitor	NCF1 inh	NR1D1 mod conf	others
Cc1ccc2cc(C)c(SCC(=O)Nc3ccc(S(=O)(=O)N4CCCC4)cc3)nc2c1	n	n	27	n	n	n	19
Cc1ccc(-c2nc(N)c3c(-c4ccc(C)cc4)nn(C(C)(C)C)c3n2)cc1	n	n	30	n	n	n	n
Cc1cc(C)cc(NC(=O)CSc2nc3ccccc3nc2N2CCCCC2)c1	n	n	n	n	n	x	x
COCCCNC(=O)CN1C(=O)C2CCCCN2C(=O)c2ccccc21 (stereo not given)	x	x	n	x	x	x	x
COC(=O)C1CN(Cc2ccc(C)cc2)CCS(=O)(=O)N1Cc1cn(Cc2ccc(OC)cc2)nn1 (stereo not given)	x	x	n	x	x	x	x
C=CCNC(=O)c1ccc(-c2nc(-c3ccc(Cl)cc3Cl)cs2)cc1	n	n	31	n	n	n	44	RORg DNA counter=n
CC(C)(C)OC(=O)N1CCC(c2ccc[nH]2)(c2c[nH]c3ccccc23)CC1	x	x	n	x	x	x	x
CC(C)(C)C(=O)Cn1c(=O)n(CC2CCCO2)c(=O)c2ccccc21 (stereo not given)	n	n	n	n	n	n	x
CCc1ccc2c(COC(=O)c3n[nH]c4ccccc34)cc(=O)oc2c1	n	n	n	n	n	n	x
O=C(Nc1ccccn1)c1sc2cccc(F)c2c1Cl	n	n	25	n	n	n	n
COc1ccc(-c2csc3ncnc(N4CCN(S(=O)(=O)c5cccc(Br)c5)CC4)c23)cc1	n	n	16	n	n	x	18
N#CCC[C@@H]1CC[C@]2(CCCN(C(=O)C3CCCCC3)C2)O1	x	x	n	x	x	x	x
C=CCNC(=O)N1CCN(Cc2nc3ccccc3c(=O)[nH]2)CC1	x	x	n	x	x	x	x
COC(=O)[C@]1(CNS(=O)(=O)C2CC2)CC(=O)N(C)[C@@H]1c1ccccc1	x	x	n	x	x	x	x
COc1ccc(NC(=O)CSc2nc(N)c(C#N)cc2C#N)cc1	n	n	61.5	n	n	n	65.2	RORg DNA counter=n
CCCc1nc2sc3c(=O)[nH]cnc3c2c2c1CCCC2	n	x	n	n	n	n	x
CCOC(=O)Nc1ccc2c(COC(=O)CNS(=O)(=O)c3ccc(NC(C)=O)cc3)cc(=O)oc2c1	n	n	54.5	n	n	n	34.7	RORg DNA counter=n
Cc1ccc(N2C(=O)c3cccc4c(N)ccc(c34)C2=O)c2cccnc12	n	n	125.7	n	n	n	131.2
S=c1[nH]c(-c2ccc(Br)cc2)cn1CCc1ccccc1	n	n	17.2	n	n	n	28.4
Fc1ccc(CSc2ncnc3c2oc2ccccc23)cc1	n	n	290	n	n	n	284	RORg DNA counter=n
CCOC(=O)c1c(NC(=O)COC(=O)CCOc2ccc(OCC)cc2)sc(C(=O)N(C)C)c1C	x	n	x	n	n	x	x
CCCCNS(=O)(=O)c1ccc2nc(-c3cccnc3)cc(C(=O)NCCCOCC)c2c1	x	x	x	n	n	n	x
CCOC(=O)c1c(NC(=S)Nc2ccc(OC)cc2)sc2c1CCC2	n	n	47	n	n	n	37	RORg DNA counter=n
CCOc1ccc(NC(=O)c2ccc(NC(=O)c3cn4c5c(c(N6CCN(C)CC6)c(F)cc5c3=O)OCC4C)cc2)cc1 (stereo not given)	n	n	70	n	n	82	41
COc1cc(Br)c(C[N+]2(CCOCCC3CCC4CC3C4(C)C)CCOCC2)cc1OC (stereo not given)	x	x	n	x	x	x	x
SMILES	PG9 binder	aDG glyco up	Rev-erbA mod	ZTA DNA inh	EBNA-1 inhibitor	NCF1 inh	NR1D1 mod conf	others
Cc1ccc(S(=O)(=O)N2CCN(c3ncnc4scc(-c5ccc(F)cc5)c34)CC2)cc1	n	n	24	n	n	x	n
COC(=O)[C@]12C[C@H](CC(=O)NCCCCc3ccccc3)C(=O)N(CCc3ccc(OC)c(OC)c3)C1=C[C@H](C(C)(C)C)O[C@@H]2C	x	x	n	x	x	x	x
CCOC(=O)[C@]12CCCC=C1N(Cc1ccc(OC)cc1)C(=O)[C@@H]2CC(=O)NCCc1ccccc1OC	x	x	n	x	x	x	x
CCCCCCNC(=O)OC12CN(C(=O)OC(C)C)N(C(=O)OC(C)C)CC1(O)CN(S(=O)(=O)c1ccc(C)cc1)C2 (stereo not given)	n	n	15	x	x	x	n
CCCCCCCCNS(=O)(=O)CC1NCc2cc(F)ccc21 (stereo not given)	x	x	n	x	x	x	x
Cc1cc2cc3c(cc2nc1SCC(=O)Nc1ccccc1)CCC3	n	n	33	n	n	n	n
CC(COc1cccc(C(F)(F)F)c1)CN1CCC(C(O)(c2ccccc2)c2ccccc2)CC1 (stereo not given)	x	x	n	x	x	x	x
O=c1[nH]c(=O)n(CCc2ccc(F)cc2)c(O)c1C=NCc1ccc2c(c1)OCO2	n	n	21	n	n	n	26
CCN(CC)c1ccc(/C=C/c2cccc[n+]2C)c(OC)c1	n	n	52.6	n	n	x	55.7	RORg DNA counter=n
CC1(C)Cc2nc3sc4c(OCc5ccccc5)ncnc4c3cc2CO1	n	n	38	n	n	n	20
O=C(c1cccc(C(F)(F)F)c1)N1CC[C@H]2[C@H](CCCN2Cc2ccc(F)cc2)C1	x	x	n	x	x	x	x
C#C[C@]1(O)CCC2C3CCC4=Cc5oncc5C[C@]4(C)C3CC[C@@]21C (stereo not given in full)	x	x	n	x	x	x	x
CCOC(=O)c1c(NC(=O)c2ccc(S(=O)(=O)N3CCOCC3)cc2)sc2c1CC(C)(C)NC2(C)C	n	n	42.2	n	n	x	n
Cc1ccc(S(=O)(=O)N2CC3(O)CN(C(=O)OC(C)C)N(C(=O)OC(C)C)CC3(OC(=O)NCC3CCCCC3)C2)cc1 (stereo not given)	n	n	n	x	x	x	x
CN(C)c1ccc(C(C(=O)NCC2CCCO2)N(C(=O)c2snc(C(N)=O)c2N)c2ccccc2)cc1 (stereo not given)	n	n	38	n	n	x	n
O=C(CN(C(=O)OCC1c2ccccc2-c2ccccc21)[C@@H](Cc1ccccc1)C(=O)O)OCc1ccc(C(=O)NCc2ccccc2)cc1	x	x	n	x	x	x	x
Cc1cc(C)c2cc(C#N)c(SCC(=O)Nc3cc(C)on3)nc2c1	n	n	105	n	n	x	49	RORg DNA counter=n
CCCC(=O)Nc1c2c(nc3ccccc13)N(c1ccccc1)CC2	x	n	x	n	n	n	x
O=C(CSc1nc2ccccc2nc1N1CCCCC1)NCc1ccc(Cl)cc1Cl	x	x	47	x	x	x	41	RORg DNA counter=n
Cc1ccc2c(c1)S(=O)(=O)c1ccc3ccccc3c1N2	n	n	32	x	x	x	15
COc1ccc2cc(C(=O)Nc3ccc(S(N)(=O)=O)cc3)sc(=O)c2c1OC	n	n	26	n	n	n	37	RORg DNA counter=n
CSc1nnc(N2C(=O)C(O)=C(C(=O)c3ccco3)C2c2cccc(Cl)c2)s1 (stereo not given)	n	n	30.6	n	n	x	29.3	RORg DNA counter=n
CCn1c(SCc2c(F)cccc2F)nc2sc3c(c2c1=O)CCCC3	x	x	n	x	x	x	x
Cc1cccc(N(C(=O)c2snc(C(N)=O)c2N)C(C(=O)NCC2CCCO2)c2ccc(N(C)C)cc2)c1 (stereo not given)	n	n	46	n	n	x	n
C=CCc1c(C)c(C#N)c2nc3ccccc3n2c1N1CCCCC1	n	n	43	n	n	n	n
O=C(NC1CCCCN(Cc2ccc(OC(F)(F)F)cc2)C1=O)c1cccc(C(F)(F)F)c1 (stereo not given)	x	x	n	x	x	x	x
COc1ccc2c(c1)CO[C@H]([C@H](O)COC(C)=O)[C@H]2/C=C/c1ccccc1	x	x	n	x	x	x	x
